Out of some 340,000 compounds screened, about 12,000 (3.5%) were called active. Where a call stands in place of a potency, no number is given. Roughly 18% stayed inconclusive and do not appear here. The call rests on the fitted dose curve; in most records, active means well fitted inhibition curve with a large enough effect; inconclusive means small, poorly fitted or top-dose-only effect, or another doubt; inactive means no such curve, though single readings can be large or run the other way. The full list was thinned out, with actives kept by preference.
Potency means the concentration at half of the fitted maximal effect.

The assay can be described thus: qHTS Assay for Inhibitors of Hepatitis C Virus (HCV). The conditions noted are these: Huh7.5.1 HCVcc-Cre infection, luciferase reporter, 44 h; series mostly up to 41.8 µM. An outline of the steps:
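Infectious HCV cell culture screen: compound-treated cells (1,000/well, pre-plated 4 h) are infected with HCVcc-Cre at roughly 0.5 moi and grown 44 h. Infection is quantified by luciferase signal after 15 min substrate incubation at room temperature.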
With `O=C(Nc1ccc(N2C(=O)c3cccc4cccc(c34)C2=O)cc1)c1ccc(N2CCCCC2)c([N+](=O)[O-])c1`, the Potency result is “inactive”.
Turning to `COc1ccc(C(=O)C(C)OC(=O)c2cccc(S(=O)(=O)Nc3c(C)n(C)n(-c4ccccc4)c3=O)c2)cc1` (stereo not given), the Potency result is “inactive”.
As to `CSc1ccccc1NC(=O)COC(=O)CCCOc1ccc(C)cc1`, the Potency entry was “inactive”.
Same read-out and setting: the same measure for `CCCNc1ncnc2sc(C)c(C)c12`: 8.91 µM (active); for `O=C(COC(=O)CCOc1ccccc1)Nc1cc(S(=O)(=O)N2CCCCC2)ccc1Cl`: “inactive”; for `C=C(C)CNc1cc(S(=O)(=O)N2CCOCC2)ccc1Oc1ccccc1`: “inactive”.
For `COc1ccc(C(=O)COC(=O)CN2C(=O)C3CC=CCC3C2=O)c(OC)c1` (stereo not given), the Potency entry is “inactive”.
On the same count and under the same terms, the same measure for `Cc1cc(C(=O)OCC(=O)Nc2ccccc2Cl)c(C)o1`: “inactive”; for `CCN1C[C@@H]2[C@@H]3C(=O)N(Cc4ccccc4)C(=O)[C@@H]3[C@](C)(C1=O)N2C(=O)c1ccc(C(C)(C)C)cc1`: “inactive”.
Regarding `CCCCn1c(N)c(N(CCC(C)C)C(=O)CC2OC(=O)c3ccccc32)c(=O)[nH]c1=O` (stereo not given), the Potency entry was “inactive”.
The same measure, in the same setting: in the case of `CS(=O)(=O)c1ccc(Cl)c(NC(=O)COC(=O)c2cccc(S(=O)(=O)N3CCCC3)c2)c1` it was “inactive”; in that of `NC(CSC1(c2ccccc2)c2ccccc2-c2ccccc21)C(=O)O` (stereo not given), “inactive”.
For `CCN([C@H](CO)C(C)C)S(=O)(=O)c1ccccc1Br`, the Potency result was “inactive”.
On the same count and under the same terms, the same measure for `COc1cc(-c2n[nH]c(=S)n2Cc2ccccc2)cc(OC)c1OC`: “inactive”; for `COc1ccccc1-n1cnc2cc(NS(=O)(=O)c3ccccc3)ccc21`: 22.4 µM (active).
Turning to `Cc1cccc(-c2oc3ccc(-c4ccc5c(c4)OCO5)cc3c2C#Cc2cncn2C)c1`, the Potency entry was “inactive”.
Consider `CC(=O)NCCc1nc2cc(NC(=O)c3ccccc3)ccc2n1C`, for which the Potency entry was “inactive”.
`Clc1cccc(-c2nc(NCC3CCCO3)c3ccccc3n2)c1` (stereo not given): the Potency result was “inactive”.
Still for that read-out and setting: in the case of `CCNS(=O)(=O)c1ccc(CCC(=O)N2CCN(c3cc(Cl)ccc3C)CC2)cc1` it was 11.2 µM (active).
For the molecule `C=CC(=O)Nc1ccc(Nc2ccnc(Nc3ccc(N4CCN(C)CC4)cc3)n2)cc1`, the activity change, negative = inhibition was 29.9% [at 8.37 µM] (inactive).
As for `COc1ccc(OC)c(-n2c(=S)[nH]c3cc(C(=O)N4CCCCC4)ccc3c2=O)c1`, the Potency result was “inactive”.
The same measure, in the same setting: the same measure for `Nn1c(SCC(=O)NC2CCCc3ccccc32)nnc1C1CC1` (stereo not given): “inactive”; for `CCOc1ccc(NC(=O)Nc2cc(C)ccc2OC)cc1`: 11.2 µM (active); for `CN(CC(=O)NC(=O)Nc1ccccc1F)Cc1ccccc1`: “inactive”.
As for `Cc1ccccc1NC(=O)Cn1c(=O)n(CC2CCCO2)c(=O)c2ccccc21` (stereo not given), the Potency entry was “inactive”.
As for `COc1cc(/C=C/C(=O)OCC(=O)c2ccccc2)cc(OC)c1OC`, the Potency entry is “inactive”.
Still for that read-out and setting: in the case of `CC(C)(C)C(=O)Nc1cccc(-c2ccc[nH]2)n1` it was “inactive”; in that of `O=C1NCC(Nc2ccccc2)C(=O)N1` (stereo not given), “inactive”; in that of `Cc1ccc(S(=O)(=O)N2CCCC(C(=O)N3CCN(C)CC3)C2)cc1` (stereo not given), “inactive”.
On the same count and under the same terms, the same measure for `CCOc1ccccc1Nc1nnc(SCC(=O)NCC2CCCO2)s1` (stereo not given): “inactive”; for `O=C(OCC(=O)N1CCN(C(=O)c2ccco2)CC1)c1ccc(Cl)c(Cl)c1`: “inactive”.
On the same count and under the same terms, the same measure for `CCOc1ccc(OCC(=O)OC(C)C(=O)NC2CCCCC2C)cc1` (stereo not given): “inactive”; for `COCCNC(=S)N/N=C/c1c(C)[nH]c2ccccc12`: 10 µM (active); for `CNS(=O)(=O)c1ccc(C(=O)NCC(=O)NCCc2ccc3c(c2)OCCO3)cc1`: “inactive”.
Take `O=C(OCCOCn1cc(Br)c(=O)[nH]c1=O)c1ccccc1`: the Potency entry is “inactive”.
With `CC(Sc1nnc(-c2cccs2)n1C1CC1)C(=O)NCC1CCCO1` (stereo not given), the Potency entry is “inactive”.
With `O=C(OCC(=O)N1CCCCCC1)c1ccc(Br)c(S(=O)(=O)N2CCOCC2)c1`, the Potency result was “inactive”.
Still for that read-out and setting: in the case of `Cc1ccc(C(=O)OCC(=O)N2CCCCCC2)cc1S(=O)(=O)N1CCOCC1` it was “inactive”; in that of `COc1ccc(OCC(=O)NNC(=O)C2CCC2)cc1`, “inactive”; in that of `CCOc1ccc(S(=O)(=O)NCCC(=O)NCC2CCCO2)cc1` (stereo not given), “inactive”.
As to `O=C(Nc1ccc(NC(=O)c2ccc3c(c2)OCO3)cc1)c1cccc(Cl)c1`, the Potency entry is “inactive”.
Same read-out and setting: in the case of `Cn1c(Cc2cccc3ccccc23)nnc1SCC(=O)N1CCN(c2cccc(Cl)c2)CC1` it was 3.98 µM (active); in that of `O=C1c2ccccc2C2=Nc3ccccc3SC(c3ccccc3F)C12` (stereo not given), 5.01 µM (active); in that of `Cc1cc(NC(=O)c2cnn3cccnc23)n(-c2ccccc2)n1`, 12.6 µM (active).
For `COc1ccc(NC(=O)C2=CC(c3ccc(OC)c(OC)c3)=NS(=O)(=O)N2C)cc1`, the Potency was 8.91 µM (active).
Turning to `O=C(O)C(c1cccs1)C1(O)CCCCC1` (stereo not given), the Potency entry was “inactive”.
On to `CCc1ccc(-c2nn(-c3ccccc3)cc2CSC(=N)N)cc1`, for which the Potency is 10 µM (active).
`COc1ccc(OC)c(-c2csc(NC(=O)COC(=O)C3CC3)n2)c1`: the Potency is 10 µM (active).
For `O=C(NCc1ccncc1)C1CCCN(S(=O)(=O)c2ccc(Br)cc2)C1` (stereo not given), the Potency result is “inactive”.
With `COc1ccc(C2=NS(=O)(=O)N(C)C(C(=O)NC(C)c3ccccc3)=C2)cc1` (stereo not given), the Potency entry is “inactive”.
Turning to `Cc1ccc(S(=O)(=O)N(Cc2cc3ccccc3[nH]c2=O)CC2CCCO2)cc1` (stereo not given), the Potency result was “inactive”.
In the case of `CCC1(CC)NC(=O)N(CC(=O)OCC(=O)c2cc(C)c(C)cc2C)C1=O`, the Potency result was “inactive”.
In the case of `COc1ccc(CCNC(=O)CS(=O)(=O)Cc2nc(-c3ccc(C)cc3)oc2C)cc1OC`, the Potency result was “inactive”.
Turning to `O=S(=O)(O)c1nc2ccccc2n1Cc1ccc(Cl)cc1`, the Potency entry was “inactive”.
The same measure, in the same setting: in the case of `CC(=O)Oc1ccc(-c2nc3c(C)cccc3c(=O)o2)cc1` it was “inactive”.
